According to PubChem BioAssay (NCI):
Values joined by “and” are separate entries in the source; they are usually repeats but may differ in a detail not shown here. Identical values can stand only once. The panel holds about 83,000 compounds, 20% with a hit somewhere; the sample as a whole holds those more often.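 Negative percent growth values reflect cell death: -40 means 40% of the cells present at the start died, and -100 means all died.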 A number with no mark means an inactive call. Active and inactive are the calls of the source. The calls were made as follows: active = growth percent below 10; inactive = the rest.

What follows are compounds tested on MDA-MB-468 breast (assay: NCI-60 one-dose screen, 48 h (100 = growth as untreated, 0 = no growth, -100 = all killed)). Conditions: 10 µM unless noted.

Row | Compound | growth
1 | N#Cc1cccc(C2C3=C(COC3=O)N(CCO)c3cc4c(cc32)CCC4)c1 (stereo not given) | 3.97% (active)
2 | Cc1ccc(-c2cc(-c3ccccc3C)[nH]c(=O)c2C#N)s1 | 99.3%
3 | COc1cc(Cl)cc(-c2nn(C(=O)NCCN3CCOCC3)cc2-c2ccncc2)c1 | 27.6%
4 | CCOC(=O)Cn1c(=O)c2sc3ncccc3c2n2nnc(-c3ccccc3)c12 | 119%
5 | C=CCNC(=S)NN | 56.5%
6 | COc1ccc2nc3cc(Cl)ccc3c(NCCN)c2c1 | -61.6% (active)
7 | COC(=O)c1c2c(c(C)[n+]([O-])c1C)C(=O)C=C(NCc1ccc(F)cc1)C2=O | -67% (active)
8 | CC(=O)NC(CCc1ccc(Cl)c(Cl)c1)c1cccc(O)c(=O)c1 (stereo not given) | -31.6% (active)
9 | C#CC(C)(O)[C@@H]1C[C@H](CC(=O)O)C1(C)C (stereo not given in full) | 114%
10 | NC(=O)NCC1CCCCC1 | 98%
11 | CCn1cc(CNc2ccc(C(=O)Nc3cc4cc(OC)c(OC)cc4c(C)n3)cc2)cn1 | 41.8%
12 | COc1cc2c3c(n(CCCNC4CCCC4)c(=O)c2cc1OC)-c1cc2c(cc1C3=O)OCO2 | 70.9%
13 | O=[N+]([O-])c1ccc(Sc2ccncn2)c([N+](=O)[O-])c1 | 24%
14 | O=C(O)c1cn(C2CC2)c2cc(N3CCN(C(=O)C[n+]4ccccc4)CC3)c(F)cc2c1=O | 107%
15 | O=C(Cc1ccc([N+](=O)[O-])cc1)Oc1ccccc1 | 113%
16 | COC(=O)c1ccc2[nH]c(O)c(C(=Nc3ccc(N(C)C(=O)CN4CCN(C)CC4)cc3)c3ccc(OC)cc3)c2c1 | 64.5%
17 | O=C1c2cccc(NCCN=Cc3cc(O)ccc3O)c2C(=O)c2c(NCCN=Cc3cc(O)ccc3O)cccc21 | -85.8% (active)
18 | O=C1CCC(C(=O)N/N=C/c2cc(F)ccc2F)N1 (stereo not given) | 111%
19 | CC(C)C[C@@H](NC(=O)[C@@H](Cc1ccccc1)NC(=O)c1cnccn1)B1O[C@H]2[C@H](O)[C@@H](C(=O)NCCCC[C@@H]3NC(=O)[C@@H](Cc4ccccc4)NC(=O)[C@H](CC(=O)O)NC(=O)CNC(=O)[C@H](CCCN=C(N)N)NC3=O)O[C@@H](CN)[C@H]2O1 | -45.5% (active)
20 | C#CCN(Cc1ccc2nc(N)[nH]c(=O)c2c1)c1ccc(C(=O)NC(CCC(=O)O)C(=O)O)cc1 (stereo not given) | 37.7%
21 | CN(C)c1ccc2nc3ccc(=O)cc-3sc2c1 | 15% and 29.5%
22 | CC(C)(C)CC(C)(C)c1ccc(OCCOCCSC(=N)N)cc1 | -47.3% (active)
23 | COc1ccc(Br)c(C=O)c1 | 84.5%
24 | COc1cc(-c2nn(C(C)(C)C)cc2-c2ccnc(NCCCNS(=O)(=O)c3ccc(F)cc3)n2)ccc1Cl | 72.9%
25 | CCOc1ccc(C(=O)O)cc1 | 83.4%
